Screens (PubChem BioAssay)
This is a sample that favours compounds with a hit; in the whole collection about 3.8% have one here.
S2 tox: reduces viability in counter-screen for ATXN expression inhibitors. S2 cells (HEK-293 line with an ATXN2-luciferase reporter) viability, CellTiter-Fluor protease fluorescence, 24 h. Potency, µM (series often up to 56.7 µM), actives largely listed as cytotoxic. 400,000 tested, 0.49% active. AID 651635; note: nearly all actives have a fitted effect of over 40% in size
HT1080-NT tox: kills 2HG-producing HT-1080-NT fibrosarcoma cells. HT-1080-NT fibrosarcoma viability, CellTiter-Glo ATP luminescence, 48 h. Potency, µM (series often up to 46.1 µM), for inactives: at the highest dose activity, negative = less viability, usual class: cytotoxic. 360,000 tested, 1.6% active. AID 686970;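 note: NT is the 2HG producing partner of a matched IDH1 knockdown line; 0% = DMSO-treated cells and -100% = media-only wells without cells; nearly all actives have a fitted effect of over 55% in size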
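Fibrosarcoma NT cells, 750 per well in 5% FBS RPMI, were exposed to compound for 48 hours. Viability: CellTiter-Glo luminescence.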
HepG2 tox: counter-screen for TGF-b inhibitors: cytotoxicity in HepG2 cells. HepG2 CAGA-GFP viability, ATP luminescence, 18 h. Potency, µM (doses to about 46.1 µM), without a hit: at the top dose activity change, negative = cytotoxicity, actives largely listed as cytotoxic. 410,000 tested, 0.76% active. AID 588856
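CellTiter-Glo luminescence gave cytotoxicity after 18 hours at 37 degrees C. The cells were HepG2 CAGA-GFP in 1% FBS DMEM, stimulated with 500 pg/mL TGF-beta after compound addition. %Activity was normalised to no-cell wells (complete cell-killing) and DMSO (no toxicity), and curves were fitted and classified.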
HT1080 IDH1KD tx: kills HT-1080 cells with IDH1 knockdown | 360,000 tested, 2% active | AID 686971 | HT-1080 IDH1 knockdown viability, ATP luminescence, 48 h | Potency, µM (highest dose often 46.1 µM), inactives show top-dose activity, negative = toxicity, actives largely listed as cytotoxic;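 note: 0% = DMSO wells and -100% = cell-free medium wells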
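Knockdown cells (IDH1KD HT-1080) received compounds 2 h after plating at 750 cells/well and were kept 48 h at 37 °C in 5% FBS RPMI. A CellTiter-Glo luminescence read gave % activity for curve fitting.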
TGFb inhibitor: blocks TGF-b signaling; HepG2 CAGA-GFP TGF-b/SMAD3 reporter, GFP fluorescence, 18 h; TGF-beta stimulated, 500 pg/mL final; Potency, µM (highest dose often 46.1 µM), without a hit: at the top dose activity, negative = inhibition, most hits filed as inhibitors; 410,000 tested, 1.2% active; note: % is set by controls: 0 for no effect and ±100 for the full control effect; nearly all actives have a fitted effect of over 65% in size
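HEPG2 CAGA-GFP reporter cells (1000/well, DMEM with 1% FBS) received compounds, then recombinant TGF-beta at 500 pg/mL final for 18 hours at 37 degrees C. Per-cell GFP summed per well was normalised to unstimulated and stimulated DMSO controls before curve fitting.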
ATXN2 expr inh: reduces ATXN2 reporter expression in HEK-293 cells | AID 1745845 | 360,000 tested, 0.72% active | Potency, µM (doses to about 57 µM), without a hit: at the top dose activity change, negative = inhibition, hits mostly inhibitors | HEK-293 ATXN2-luciferase reporter, luminescence, 24 h; note: % is set by controls: 0 for no effect and ±100 for the full control effect; nearly all actives have a fitted effect of over 55% in size
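qHTS (up to 57 uM final) was run with 24 h compound exposure of reporter cells at 37 °C. Each well was multiplexed: SteadyGlo luminescence measured ATXN2-luciferase expression after a fluorogenic Gly-Phe-AFC viability readout (25 uM final).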
An asterisk follows results filed as active; i = inactive; ? = inconclusive; . = not tested or not shown; ! = not confirmed by another sample. Calls come from the whole dose curve; as a rule, active = well fitted curve in the direction sought with a large enough effect; inconclusive = small, poorly fitted or top-dose-only effect, or another doubt; inactive = no such curve, though single readings can be large; an effect the other way counts as inactive or inconclusive. Potency is the fitted concentration of half-maximal effect.

SMILES	S2 tox	HT1080-NT tox	HepG2 tox	HT1080 IDH1KD tx	TGFb inhibitor	ATXN2 expr inh
CC1(C(=O)NC2CCCC2)CCN1C(=O)Cc1ccc(-c2ccccc2)cc1 (stereo not drawn)	i	?	-25%	?	-11%	-38%
COc1cccc(CN(C(=O)c2oc3cc(C)ccc3c2C)C2CCS(=O)(=O)C2)c1 (stereo not drawn)	.	.	-14%	.	-14%	.
NC(=O)/C=C\C(=O)Nc1cccc(C(F)(F)F)c1	i	?	-34%	10µM*	?	-33%
CCN1CCN(Cc2ccc(NC(=O)c3cc(NC(=O)c4cc(C)on4)cc(OC)c3)cc2C(F)(F)F)CC1	?	?	-37%	?	?	?
CC1(C)Cc2ccccc2C(/C(=N\Nc2cccc(Cl)c2)C(N)=O)=N1	?	21µM*	-26%	21µM*	?	-25%
C[C@@H]1CN([C@H](C)CO)C(=O)CCCn2nncc2CO[C@@H]1CN(C)S(=O)(=O)c1cn(C)cn1	i	-8%	11µM*	-3%	-22%	-10%
N#CC1=C(N)Oc2c(oc(CO)cc2=O)C1c1ccsc1 (stereo not drawn)	i	0%	4%	-6%	-2%	-1%
COc1ccc(C2=Nc3ccccc3NC(=O)C2N(CCc2ccccc2)C(=O)c2cccs2)cc1 (stereo not drawn)	?	?	8%	?	?	0%
Oc1ccc(CNc2ccccc2F)c2cccnc12	11µM*!	?	-24%	?	7.1µM*	18µM*!
O=C(Nc1cccc2c1CCCC2)c1cc([N+](=O)[O-])ccc1Cl	i	16µM*	-46%	21µM*	?	25µM*
Cc1[nH]n(-c2ccc([N+](=O)[O-])cc2)c(=O)c1C=NCCN1CCN(C(=O)c2cccc(F)c2)CC1	i	18µM*	7.9µM*	16µM*	11%	6%
CC(C)(S)C(=O)N[C@@H](CS)C(=O)O	i	.	.	.	.	.
COc1ccc(OCc2cccc(C(=O)Nc3ccc(CN4CCCCC4)cc3)c2)cc1	i	-1%	-59%	-19%	?	-30%
COC[C@H](c1ccc(C(F)(F)F)cc1)N1CCN(C2(C)CCN(C(=O)c3c(C)ncnc3C)CC2)C[C@H]1C	i	.	.	.	.	.
CSc1nn(Cc2cccc(F)c2)c(N(C(C)=O)C(C)=O)c1S(=O)(=O)c1ccccc1	18µM*	.	-52%	.	?	?
CCNC(=O)C(=O)c1c(-c2ccccc2)[nH]c2ccccc12	i	2%	3%	11%	4%	-2%
COc1ccc(NC(=O)C(C)Sc2cc(-c3ccccc3)nc(C)n2)cc1Cl (stereo not drawn)	.	.	0%	.	0%	.
Cc1cc2oc(=O)c(CC(=O)NCCCN(C)C)c(C)c2c2occ(C(C)(C)C)c12	22µM*	18µM*	22µM*	5.8µM*	?	-28%
Cc1nc([N+](=O)[O-])c(Br)n1CC(=O)c1ccc(Cl)cc1	?	?	-89%	18µM*	?	?
OC[C@H]1O[C@@H](Oc2cc(O)cc(C=Cc3ccc(O)cc3)c2)[C@H](O)[C@@H](O)[C@H]1O	.	.	.	.	.	15%
CC1CC(C)(C)Nc2ccc(N=O)cc21 (stereo not drawn)	?	15µM*	-7%	18µM*	?	.
CC(C)(C)c1ccc(-c2cc(-c3ccccc3O)[nH]n2)cc1	?	?	-59%	15µM*	18µM*	107%
COc1ccc(CC(N)c2csc(Nc3cc(NCc4ccco4)ncn3)n2)cc1 (stereo not drawn)	?	?	11µM*	?	?	?
O=C(Nc1ccc(Cl)cc1)c1cc(S(=O)(=O)NC2CCCCCC2)ccc1F	.	.	-88%	.	8.9µM*	.
CCOC(=O)N1CCN(C(=O)CSc2nc3ccccc3c(=O)n2-c2ccccc2)CC1	?	-3%	4%	2%	3.2µM*	2%
SMILES	S2 tox	HT1080-NT tox	HepG2 tox	HT1080 IDH1KD tx	TGFb inhibitor	ATXN2 expr inh
COc1ccc(/C=N/Nc2nnc(C)n2N)cc1OC(C)=O	i	23µM*	13µM*	16µM*	10µM*	-3%
CC(C)c1nn(-c2c(Cl)cccc2Cl)c2nc(Cc3ccc(OCCO)cc3)[nH]c(=O)c12	.	.	.	.	.	0.034µM*
COc1ccc(C2Nc3ccc(NC(C)=O)cc3C(=O)N2Cc2cccc(Cl)c2)cc1COc1ccc(NC(C)=O)cc1 (stereo not drawn)	.	0%	.	3%	.	.
O=C1C(Nc2ccccc2)=C(N2CCCCC2)C(=O)c2ccccc21	?	?	-52%	?	-3%	-11%
c1nc(SSc2ncnc3nc[nH]c23)c2[nH]cnc2n1	i	2.3µM*	-65%	1.3µM*	0%	-6%
Nc1sc(Cc2ccccc2)cc1C(=O)c1c(-c2ccccc2)[nH]c2ccccc12	.	7.3µM*	.	4.6µM*	.	.
Cc1ccc(OCCn2c(=S)[nH]c3ccccc32)c(C(C)C)c1	?	-27%	-116%	?	16µM*	-22%
COc1ccc(S(=O)(=O)N2c3ccc(Cl)cc3[C@@](O)(c3ccccc3Cl)[C@H]2C(=O)N2CCC[C@@H]2C(N)=O)cc1OC	i	.	.	.	.	7%
CC1(C)S[C@@H]2[C@H](NC(=O)Cc3ccccc3)C(=O)N2[C@H]1C(=O)O (tested in a mixture with another compound)	i	.	.	.	.	8%
COc1ccccc1C1CCN(Cc2ccc3ccccc3c2)CC1	?	?	-38%	23µM*	?	?
Cc1cccc(C(=O)Nc2nnc(S(=O)(=O)N3CCC(C)CC3)s2)c1	i	-13%	-11%	0%	?	-10%
OC(c1ccccc1)(c1ccccc1)C1CCN(CCCOc2ccccc2Cl)CC1	?	21µM*	.	?	.	?
N#Cc1c(NC(=O)c2cccnc2)sc2c1CCC2	?	16µM*	3%	9.2µM*	-17%	8%
Cc1ccc(N(Cc2cccs2)C(=O)c2ccc(OC(C)C)cc2)cc1	.	.	-50%	.	-17%	.
CCOC(=O)c1cnc2ccc(OCC)cc2c1NCCc1ccc(OC)c(OC)c1	.	.	-48%	.	13µM*	.
COc1ccc(CC(=O)Nc2sc3c(c2C(=O)Nc2ccc(C)cc2)CCCCC3)cc1	.	.	-6%	.	-7%	.
